# Experimental data: PubChem BioAssay (NCI)
# The panel holds about 83,000 compounds, 20% with a hit somewhere; the sample as a whole holds those more often.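 Assay: single dose, 48 h. Readout: percent growth (0 = no net growth; negative = cell death). Active: <10.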 Activity calls are given as the source filed them.
# Tested on: ACHN renal
# Assay: NCI-60 one-dose screen, 48 h (100 = growth as untreated, 0 = no growth, -100 = all killed)
# Details: 10 µM unless noted
row,Structure (SMILES),growth
1,Cc1ccc(-c2nc(C(Cl)Cl)nc3cc(C)nn23)cc1,-45% (active)
2,O=C(Nc1nc(C(=O)N2CCN(C(c3ccccc3)c3ccccc3)CC2)cs1)c1ccc(NC2CCCCC2)c([N+](=O)[O-])c1,86.6% (inactive)
3,COc1cc(-c2nc3ccc(C)cc3[nH]2)ccc1OCC(=O)N=Nc1c(O)[nH]c2ccc(Cl)cc12,31.4% (inactive)
4,C=C1C(=O)O[C@H]2[C@H]1CC/C(COC(=O)NCCCCCCCCNC(=O)OC/C1=C/CC[C@@]3(C)O[C@H]3[C@H]3OC(=O)C(=C)[C@@H]3CC1)=C\CC[C@@]1(C)O[C@@H]21,-93.2% (active)
5,Nc1c(C(=O)Nc2ccncc2)sc2nc3c(cc12)CCCCC3,88.6% (inactive)

# Tested on: CAKI-1 renal
# Assay: as above
# Details: 10 µM unless noted
row,Structure (SMILES),growth
1,CCN(CC)CCOc1nc2c3ccc(Cl)cc3nn2c2ccccc12,16.5% (inactive)
2,C=C(c1ccc(C(=O)O)cn1)c1cc2c(cc1C)C(C)(C)CCC2(C)C,87.9% (inactive)
3,CCn1cc(C(=O)NN=C2CCCCCC2)c(=O)c2ccc(C)nc21,79.9% (inactive)
4,Cc1c2cc[nH]c(=O)c2c(C)c2c1[nH]c1ccc(OC(=O)c3ccccc3)cc12,29.1% (inactive)
5,C#Cc1cccc(Nc2nc3ccc([N+](=O)[O-])cc3nc2Nc2cccc(C#C)c2)c1,-25.8% (active)
6,COc1cccc(C(=O)OCC(O)C(=O)NC23CC4CC(CC(C4)C2)C3)c1 (centres undefined),99.8% (inactive)
7,COc1ccc2cc(Cn3cc[n+](Cc4ccc5ccccc5c4)c3)ccc2c1,96% (inactive)
8,Cc1ccc(C(=O)c2ccc(CC(=O)N/N=C/c3ccc(O)cc3O)n2C)cc1,46.6% (inactive)
9,O=C(Nc1ccccc1)c1sc(-c2ccccc2)cc1O,90.6% (inactive)
10,COC(=O)c1ccc2c(c1)c1c(C)c3ccncc3c(C)c1n2C,13% (inactive)
11,O=C(O)c1cccc(N/C=C/C(=O)c2cc3cc(Br)ccc3oc2=O)c1,86.3% (inactive)
12,O=C(N/N=C/c1ccc([N+](=O)[O-])cc1)c1ccc2nc(-c3ccc(Cl)cc3)[nH]c2c1,42.7% (inactive)
13,CCCCN1C(=O)/C(=c2\sc3n(c2=O)NC2C(N=3)N(CC)C(=O)N2CC)c2ccccc21 (centres undefined),30.3% (inactive)
14,CNCc1cccc2c1OCCOCCN(C)C(=O)CN(C)S(=O)(=O)c1ccc(cc1)-c1cnc(N)c(n1)C(=O)N2,27.2% (inactive)
15,COc1ccccc1-n1c(-c2cc(O)ccc2C)cn2c3c(=O)[nH]c(=O)n(C)c3nc12,39.8% (inactive)
16,COc1ccc(NC(=O)c2sc3nc(C)c(C(O)c4ccccc4)cc3c2N)cc1 (centres undefined),42.4% (inactive)
17,COc1cc(C2C3=C(COC3=O)N(CCO)c3cc4c(cc32)OCCO4)cc(OC)c1OC (centres undefined),41.3% (inactive)
18,C/C(=C(/c1ccc(Cl)cc1)c1ccc(OCCCN(C)C)cc1)c1ccc(Cl)cc1,87.3% (inactive)
19,O=C(CSc1nc2ccc([N+](=O)[O-])cc2[nH]1)Nc1ccc(Br)cc1,39.6% (inactive)
20,C[N+](C)(C/C=C/c1ccccc1)Cc1ccccc1,97.2% (inactive)
21,C/C(=C(\c1ccc(OCCN2CCCCCC2)cc1)c1ccc(OC(=O)Cc2ccccc2)cc1)c1ccc(Cl)cc1,48.7% (inactive)
22,COc1ccc2c(c1)c(-c1nonc1-c1c[nH]c3ccc(Br)cc13)cn2C,34.3% (inactive)
23,CCCCCCCCn1ccc2cc(NC(=O)Cn3cc(CN4CCN(CC)CC4)nn3)ccc21,69.6% (inactive)
24,C#CC#CC#CC#CC#CC#CC#CC#CC[C@H]1OC[C@@H](COC(=O)O[C@@H](C(=O)O[C@H]2C[C@@]3(O)[C@@H](OC(=O)c4ccccc4)[C@@H]4[C@]5(OC(C)=O)CO[C@@H]5C[C@H](O)[C@@]4(C)C(=O)[C@H](OC(C)=O)C(=C2C)C3(C)C)[C@@H](NC(=O)c2ccccc2)c2ccccc2)O1,79.6% (inactive)
25,Cc1cc(C)cc(Nc2ccc([N+](=O)[O-])c(NCCN3CCOCC3)n2)c1,37.4% (inactive)
26,CCN=C1C=CC(=C(c2ccc(N(C)C)cc2)c2ccc(N(C)C)cc2)c2ccccc21,0.419% (active)
27,CCOC(=O)Cn1c(=O)c2c3ccccc3n(C)c2n2nnc(-c3ccccc3)c12,81.2% (inactive)
28,COc1ccc2[nH]cc(-c3nc(-c4cn(C)c5ccncc45)cs3)c2c1,67.2% (inactive)
29,COc1ccc2nc(SCC(=O)Nc3ccccc3C)[nH]c2c1,88% (inactive)
